The record followed here is publication PMC5540273 (PLoS ONE, 2017).
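Note: KINOMEscan kinase panel screen.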

The test system of the experiment is LIMK2. To be noted: concentration: 1 μM, replicates: in singlicate; n = 1.
Consider `COc1cc2ncnc(Nc3ccc(OCc4ccccc4Br)c(Cl)c3)c2cc1OC.Cl` [GI261590], for which the “%Inh” value was 3%.

As to `CSc1nn2c(=O)cc(N3CCOCC3)nc2n1Cc1cccc(Cl)c1Cl` [GSK2347225], the “%Inh” value is recorded as 19%.

Regarding `Fc1cccc(COc2ccc(Nc3ncnc4sc(-c5ccc[nH]5)cc34)cc2Cl)c1` [GW707818], the “%Inh” value was determined as 17%.

`Cl.O=S(=O)(c1cccc(F)c1)c1ccc(Nc2ncnc3cc(Br)sc23)cc1Cl` [GSK306886]: the “%Inh” value is 3%.

Turning to `CN1c2ccc(-c3ccc(C(=O)NCCO)cc3)cc2-c2[nH]ncc2S1(=O)=O`, the “%Inh” value is 7%.

For the compound `Nc1nc(-c2ccc3c(N)n[nH]c3c2)cc(N2CCCCC2)n1` [GSK2228768], the “%Inh” value was found to be 0%.

Consider `Cn1ccc2ncnc(Oc3ccc(NC(=O)Nc4cccnc4)c(Cl)c3)c21`, for which the “%Inh” value is 0%.

As for `Clc1cc(Nc2ncnc3cc[nH]c23)ccc1OCc1ccccn1`, the “%Inh” value is reported as 0%.

Turning to `Cl.Cl.c1ccc(-c2cc3ccncc3cc2OC2CCNCC2)cc1` [GSK1122999], the “%Inh” value came to 34%.

For `Fc1ccc(Nc2nccc(-c3c(-c4ccc(Cl)cc4)nn4ncccc34)n2)cc1F` [GW829058], the “%Inh” value was 7%.

For the compound `C[C@H]1CC[C@@H](C(=O)Nc2ccccc2)CN1c1cc(-c2ccc3c(N)n[nH]c3c2)nc(N)n1` [GSK2283293], the “%Inh” value was found to be 0%.

Turning to `FC(F)(F)c1cc(Nc2nccc(-c3c(-c4ccc(Cl)cc4)nn4ncccc34)n2)ccc1Cl` [GW829351], the “%Inh” value turned out to be 0%.

Turning to `FC(F)(F)c1ccc(-c2cc(-c3c[nH]nc3-c3ccccn3)ccn2)cc1` [GW599550], the “%Inh” value was 0%.

Regarding `Nc1nc(-c2cccnc2)c(-c2ccnc3ccccc23)s1` [GW684083], the “%Inh” value is listed as 0%.

Consider `Cl.c1ccc(Cn2ncc3cc(Nc4ncnc5ccccc45)ccc32)cc1` [GW273749], for which the “%Inh” value came to 75%.

On to `O=C(NCCCN1CCCC1=O)c1cnc(NCc2cc(Cl)ccc2Cl)nc1NC1CCNCC1`, for which the “%Inh” value worked out at 0%.

For the compound `Cc1ccc(O)cc1Nc1cc(C(F)(F)F)nc2ccc(-c3ccncc3)cc12` [GW630823], the “%Inh” value is listed as 15%.

Take `C[C@@H]1CCN(C(=O)CO)C[C@@H]1N(C)c1ncnc2[nH]ccc12`: the “%Inh” value is 8%.

Take `COc1ccc(NC(=O)Nc2ccc(C)c(-c3ccc(C(=O)Nc4ccncc4)cc3)c2)cc1` [GSK1398475]: the “%Inh” value stood at 22%.

Consider `O=c1cc(N2CCOCC2)nc2n(Cc3cccc(Cl)c3)ccn12` [GSK2296823], for which the “%Inh” value worked out at 0%.

As to `CC(C)N1CCC(n2cnc(-c3ccc(F)cc3)c2-c2ccnc(N)n2)CC1` [SB-223132], the “%Inh” value was 9%.

In the case of `Clc1cccc(-c2nc(Nc3ccncc3)c3ccccc3n2)c1` [GW873004], the “%Inh” value is listed as 12%.

Regarding `COC(=O)c1c(-c2ccccc2)c2cc(Cl)ccc2c(=O)n1Cc1ccc(S(C)(=O)=O)cc1`, the “%Inh” value came out at 0%.

With `Oc1ccc2ncnc(Nc3ccc(OCc4ccccc4)cc3)c2c1` [GI262866], the “%Inh” value turned out to be 4%.

Take `COc1cc2c(Nc3cccc(NC(=O)c4ccccc4)c3)ncnc2cc1OCCCN1CCOCC1` [GSK223810]: the “%Inh” value turned out to be 7%.

On to `CCc1nc(-c2cccc(C)c2)c(-c2ccnc(NC(=O)c3ccccc3)c2)s1`, for which the “%Inh” value was determined as 0%.

`Clc1ccc(-c2cc(-c3c[nH]nc3-c3ccccn3)ccn2)cc1` [GW681251]: the “%Inh” value amounted to 0%.

For the compound `Nc1nc(-c2ccc3c(N)n[nH]c3c2)cc(N2CCC[C@@H](C(=O)Nc3ccccc3)C2)n1.O=C(O)C(F)(F)F.O=C(O)C(F)(F)F` [GSK2288359], the “%Inh” value is given as 7%.

Regarding `CCn1c(-c2ccncc2)nc2cnccc21` [SB-735216], the “%Inh” value is listed as 0%.

Regarding `Cn1ccc2ncnc(Nc3ccc(Oc4cccc(Cl)c4)c(Cl)c3)c21`, the “%Inh” value was 6%.

For the compound `Fc1ccc(-c2ncn(CCCNCc3ccccc3)c2-c2ccncc2)cc1`, the “%Inh” value was 7%.

As for `CC(C)(C)OC(=O)NC1CCCN(c2cc(-c3ccc4c(N)n[nH]c4c3)nc(N)n2)C1` (centres unmarked) [GSK2286096], the “%Inh” value came out at 0%.

On to `CC(=O)Nc1n[nH]c2ncc(-c3ccccc3)cc12` [SB-548492], for which the “%Inh” value is 45%.

Consider `COc1ccc(Nc2nccc(N3CCC(NC(=O)Nc4ccc5c(c4)OCO5)C3)n2)cc1` (centres unmarked) [GSK1379745], for which the “%Inh” value worked out at 26%.

Consider `CN1CCC(n2cnc(-c3ccc(F)cc3)c2-c2ccnc(NC3CCNCC3)n2)CC1` [SB-229482], for which the “%Inh” value was found to be 30%.
